Results on 39 compounds are retold here after PubChem BioAssay AID488841 (Sanford-Burnham Center for Chemical Genomics, 2010).

About 380 (27%) of roughly 1,400 compounds were called active. Some of the results follow. A number with no mark means an inactive call.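 How the source made its calls: active means mean inhibition above 50% across duplicate retests at 10 µM; inactive means the rest.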

This test can be described thus: yeast NALP1 reporter signal suppression – S. cerevisiae, luminescence, single concentration, NALP1 inhibitor project, confirmation (AID 488841).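 Further: plate controls were DMSO in galactose medium for no effect and cells in plain SD medium for full effect.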 Conditions: S. cerevisiae NALP1/ASC/Caspase-1 reporter, beta-gal luminescence; at 10 µM; stronger effect = higher value.
For orientation: inhibition means how much of the control response was suppressed. For the compound `COc1cc(/C=C(/C)[N+](=O)[O-])ccc1OCc1ccccc1Cl`, the inhibition is 73.4% (active).

Take `CN1/C(=C\C=C\C2=[N+](C)c3ccc4ccccc4c3C2(C)C)C(C)(C)c2ccccc21`: the inhibition is 100% (active).

Consider `COCCNCCOc1ccc(C(C)(C)c2ccccc2)cc1`, for which the inhibition was 50.5% (active).

For `CN1CCN(c2ccc(N)c(N3CCN(C)CC3)c2)CC1`, the inhibition was 33.6%.

For `CC(Cc1ccccc1)NC(=O)/C=C/c1ccc(Cl)cc1` (centres undefined), the inhibition was 50% (active).

For `Cc1ccc(/C=C2\C(=O)NC(=O)N(CC3CCCO3)C2=O)s1` (centres undefined), the inhibition was 36.6%.

Take `O=C(c1cc2c(s1)-c1ccccc1OC2)N1CCC2(CC1)OCCO2`: the inhibition was 35.5%.

Regarding `CC(C)NS(=O)(=O)c1ccc(OCC(=O)N2CCN(C)CC2)cc1`, the inhibition was 4.2%.

Consider `CCOCCN1CCN(c2nnc3n2-c2ccc(Cl)cc2C(c2ccccc2Cl)=NC3)CC1`, for which the inhibition was 32.9%.

Consider `Cc1ccc(S(=O)(=O)NC(CC(=O)N2CCC3(CC2)OCCO3)c2ccco2)cc1` (centres undefined), for which the inhibition is 37.2%.

As for `Nc1ccc(C2(c3ccc(N)cc3)CN3CCC2CC3)cc1`, the inhibition was 25.7%.

Take `Nc1c2c(nc3sc4c(c13)CCCC4)CCCCC2`: the inhibition is 40.5%.

Consider `N#CCCn1cc(C(=O)NCc2ccccc2)c(-c2ccccc2)n1`, for which the inhibition was 37.1%.

Take `O=C1/C(=C/c2cccc([N+](=O)[O-])c2)N2CCC1CC2`: the inhibition is 46.3%.

For the compound `c1ccc2sc(NC3=NCCN3)nc2c1`, the inhibition is 99.8% (active).

Consider `Nc1cc(Cl)c2nonc2c1[N+](=O)[O-]`, for which the inhibition was 62.5% (active).

Turning to `Nc1c2c(nc3sc4c(c13)CCCCC4)CCCC2`, the inhibition was 84.5% (active).

As to `CC1(C)C[C@H]2C=C(C=O)[C@]3(C=O)C[C@]3(C)[C@H]2C1`, the inhibition was 32.4%.

In the case of `CC(C)CCn1c(=O)c(C(=O)NCc2ccco2)c(O)c2ccccc21`, the inhibition is 35%.

Take `Cc1ccc(Cn2cc(C=O)c(-c3ccc(C)cc3)n2)cc1`: the inhibition was 59.5% (active).

Consider `CCCCCn1c(=O)c(C(=O)Nc2nc3ccccc3[nH]2)c(O)c2ccccc21`, for which the inhibition is 23.1%.

With `Cc1cc2ccccn2c1C(C[N+](=O)[O-])c1c(F)cccc1Cl` (centres undefined), the inhibition is 71% (active).

`O=C1/C(=C/c2cc3c(cc2Cl)OCO3)N2CCC1CC2`: the inhibition was 47.5%.

With `Clc1ccc2nc3c(c(-c4ccccc4)c2c1)CNCC3`, the inhibition was 46%.

On to `O=C(c1ccccc1)C(CN1CCCC1)c1ccccc1` (centres undefined), for which the inhibition is 27.6%.

With `CCCCN(Cc1ccccc1)C1CCN(CCc2ccccc2)CC1`, the inhibition was 55.1% (active).

Regarding `CN[C@H]1C[C@H]2O[C@@](C)([C@H]1OC)n1c3ccccc3c3c4c(c5c6ccccc6n2c5c31)C(=O)NC4`, the inhibition was 99.7% (active).

`Fc1ccc(C(OCCN2CCCC2)c2ccc(Br)cc2)cc1` (centres undefined): the inhibition is 49.5%.

Turning to `COc1cc2c(cc1OC)CN(c1ccc([N+](=O)[O-])c(C(F)(F)F)c1)CC2`, the inhibition was 45.4%.

As to `C[C@H]1C[C@@H](C)C(=O)[C@@H]([C@H](O)CC2CC(=O)NC(=O)C2)C1`, the inhibition was 99.8% (active).

As for `Cc1ccc(-c2nc(N3CCOCC3)s[n+]2-c2ccccc2)cc1`, the inhibition was 40.2%.

On to `CCOc1cc(CNCCc2c[nH]c3ccccc23)cc(Cl)c1OCC`, for which the inhibition is 48%.

Regarding `CC1CCCC(C)N1/N=C/c1c[nH]c2ccc(Br)cc12` (centres undefined), the inhibition is 19.6%.

Turning to `Cc1cccc(N2C(=O)NC(=O)/C(=C/c3ccc([N+](=O)[O-])o3)C2=O)c1`, the inhibition was 31.1%.

`CC(Cc1ccccc1Sc1ccccc1)N(C)C` (centres undefined): the inhibition was 34.8%.

`Cc1ccc(C)c(NC(=S)NCCc2cnc[nH]2)c1`: the inhibition is 23.7%.

On to `CN1C2CCC1/C(=C/c1ccccn1)C(=O)/C2=C\c1ccccn1`, for which the inhibition was 98% (active).

In the case of `CNC(=O)Oc1ccc2ncccc2c1`, the inhibition is 35.5%.

As for `CSc1ncc(Cl)c(C(=O)O)n1` (tested in a mixture with another compound), the inhibition is 21.1%.
